Where “and” joins values, the source holds several entries; their conditions need not be identical. Identical values can stand only once. Inconclusive results are not listed. Calls of active or inactive are those of the source. The call rests on the fitted dose curve; in most records, active means well fitted curve in the direction sought with a large enough effect in the repeat runs; inconclusive means weak or mixed curves; inactive means no such curve, though single readings can be large; an effect the other way counts as inactive or inconclusive.
What was measured:
[1] = qHTS RealTime-Glo MT Cell Viability Assay in HEK293 cells - 16 hour (AID 1224872); further: nearly all actives have a fitted effect of over 50% in size; further: potency means the concentration at half of the fitted maximal effect; on activity change, negative = cytotoxicity: top concentration of the series differs between compounds
How it was run: (§1)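 Assay medium contained NanoLuc luciferase plus cell-permeant prosubstrate, added with HEK293 cells at 600 cells/well. After 5 h at 37 C/5% CO2 compounds were added; plates stayed at 37 C for 40 h with serial luminescence reads.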

[2] = qHTS RealTime-Glo MT Cell Viability Assay in HEK293 cells - 40 hour (AID 1224874); conditions: RealTime-Glo luminescence; max response: stronger effect = lower value; further: nearly all actives have a fitted effect of over 50% in size; further: potency means the concentration at half of the fitted maximal effect
How it was run: (§2)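 HEK293 + NanoLuc + prosubstrate, 600 cells/well; 5 h, 37 C/5% CO2; compound 23 nL in DMSO by pintool; 37 C; luminescence read at 0, 8, 16, 24, 32 and 40 h time points.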

[3] = A CellTox Green Cytotoxicity Assay to monitor cytotoxicity in HepG2 cells - 16 hour (AID 1224876); further: nearly all actives have a fitted effect of over 45% in size; further: potency means the concentration at half of the fitted maximal effect
How it was run: (§3)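 Measurements at 0, 8, 16, 24, 32 and 40 h of treatment captured CellTox Green fluorescence in HepG2 cells that had been co-plated with reagent and preincubated 5 h at 37 C/5% CO2.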

[4] = qHTS RealTime-Glo MT Cell Viability Assay in HepG2 cells - 32 hour (AID 1224877); further: nearly all actives have a fitted effect of over 55% in size; further: potency means the concentration at half of the fitted maximal effect
How it was run: (§4)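 qHTS, HepG2, 600 cells/well, RealTime-Glo (NanoLuc + prosubstrate) added with cells; 5 h preincubation; DMSO compound addition; 37 C; luminescence at 0/8/16/24/32/40 h.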

[5] = A CellTox Green Cytotoxicity Assay to monitor cytotoxicity in HepG2 cells - 24 hour (AID 1224878); further: nearly all actives have a fitted effect of over 45% in size; further: potency means the concentration at half of the fitted maximal effect
How it was run: as §3

[6] = A CellTox Green Cytotoxicity Assay to monitor cytotoxicity in HepG2 cells - 40 hour (AID 1224879); further: nearly all actives have a fitted effect of over 40% in size; further: potency means the concentration at half of the fitted maximal effect
How it was run: as §3

[7] = qHTS RealTime-Glo MT Cell Viability Assay in HEK293 cells - 0 hour (AID 1224880); further: nearly all actives have a fitted effect of over 45% in size; further: potency means the concentration at half of the fitted maximal effect; on activity change, negative = cytotoxicity: top concentration of the series differs between compounds
How it was run: as §2

[8] = A CellTox Green Cytotoxicity Assay to monitor cytotoxicity in HEK293 cells - 32 hour (AID 1224881); further: nearly all actives have a fitted effect of over 40% in size; further: potency means the concentration at half of the fitted maximal effect
How it was run: (§5)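 Tox21 screen in HEK293: membrane-impermeant cyanine dye fluoresces on binding dead-cell DNA; compound pinned 5 h post-seeding, plates held at 37 C, signal read repeatedly through 40 h.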

[9] = A CellTox Green Cytotoxicity Assay to monitor cytotoxicity in HepG2 cells - 0 hour (AID 1224882); further: nearly all actives have a fitted effect of over 35% in size
How it was run: as §3

[10] = A CellTox Green Cytotoxicity Assay to monitor cytotoxicity in HepG2 cells - 32 hour (AID 1224883); further: nearly all actives have a fitted effect of over 50% in size; further: potency means the concentration at half of the fitted maximal effect
How it was run: as §3

[11] = A CellTox Green Cytotoxicity Assay to monitor cytotoxicity in HEK293 cells - 8 hour (AID 1224884); further: nearly all actives have a fitted effect of over 35% in size; further: potency means the concentration at half of the fitted maximal effect
How it was run: as §5

[12] = qHTS RealTime-Glo MT Cell Viability Assay in HEK293 cells - 24 hour (AID 1224886); further: nearly all actives have a fitted effect of over 50% in size; further: potency means the concentration at half of the fitted maximal effect; on activity change, negative = cytotoxicity: top concentration of the series differs between compounds
How it was run: as §1

[13] = qHTS RealTime-Glo MT Cell Viability Assay in HEK293 cells - 8 hour (AID 1224887); further: nearly all actives have a fitted effect of over 50% in size; further: potency means the concentration at half of the fitted maximal effect; on activity change, negative = cytotoxicity: top concentration of the series differs between compounds
How it was run: as §2

[14] = A CellTox Green Cytotoxicity Assay to monitor cytotoxicity in HEK293 cells - 16 hour (AID 1224888); further: nearly all actives have a fitted effect of over 35% in size; further: potency means the concentration at half of the fitted maximal effect
How it was run: as §5

[15] = qHTS RealTime-Glo MT Cell Viability Assay in HepG2 cells - 0 hour (AID 1224889); further: nearly all actives have a fitted effect of over 50% in size; further: potency means the concentration at half of the fitted maximal effect
How it was run: as §4

[16] = A CellTox Green Cytotoxicity Assay to monitor cytotoxicity in HepG2 cells - 8 hour (AID 1224890); further: nearly all actives have a fitted effect of over 45% in size; further: potency means the concentration at half of the fitted maximal effect
How it was run: as §3

[17] = qHTS assay to identify small molecule antagonists of the estrogen receptor alpha (ER-alpha) signaling pathway using the BG1 cell line in the presence of 0.1 nM 17-beta-estradiol - cell viability counter screen (AID 1259241); further: nearly all actives have a fitted effect of over 40% in size
How it was run: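 Cells were plated and left 24 hr, compounds in DMSO were pinned in, 17beta-estradiol was added to 0.1 nM final, and after 22 hr CellTiter-Fluor reagent was added for 30 min before fluorescence was read.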

[18] = A CellTox Green Cytotoxicity Assay to monitor cytotoxicity in HEK293 cells - 24 hour (AID 1224875); further: nearly all actives have a fitted effect of over 45% in size; further: potency means the concentration at half of the fitted maximal effect; on activity change: series mostly up to about 77 µM
How it was run: as §5

[19] = qHTS RealTime-Glo MT Cell Viability Assay in HepG2 cells - 16 hour (AID 1224885); further: nearly all actives have a fitted effect of over 50% in size; further: potency means the concentration at half of the fitted maximal effect
How it was run: as §4
On the % scale 0 is the no-effect control and ±100 the full control effect.

CC(=O)[C@H]1CC[C@H]2[C@@H]3CCC4=CC(=O)CC[C@]4(C)[C@H]3CC[C@]12C
inactive: Potency [3] | Potency [4] | Potency [5] | Potency [9] | Potency [11] | Potency [14] | Potency [16] | Potency [17]
active: Potency [1] 15.4 µM and 19.5 µM | Potency [2] 13.7 µM and 17.4 µM | Potency [6] 54.6 µM and 43.6 µM | Potency [7] 15.4 µM and 19.5 µM | Potency [8] 24.4 µM and 34.7 µM | Potency [10] 49 µM | Potency [12] 15.4 µM and 17.4 µM | Potency [13] 13.7 µM | Potency [15] 6.88 µM and 5.49 µM

CC(=O)OCC=C(C)C
inactive: Potency [1] | max response [2] -1.54% | Potency [18] | Potency [4] | Potency [7] | Potency [8] | Potency [9] | Potency [11] | Potency [19] | Potency [12] | Potency [13] | Potency [14] | Potency [16] | Potency [17]

C=CC(=O)Nc1cc2c(Nc3ccc(F)c(Cl)c3)ncnc2cc1OCCCN1CCOCC1
active: Potency [1] 10.7 µM | Potency [2] 9.52 µM | Potency [18] 19 µM | Potency [3] 21.3 µM | Potency [4] 9.52 µM | Potency [5] 10.7 µM | Potency [6] 6.01 µM | Potency [8] 12 µM | Potency [10] 6.01 µM | Potency [19] 8.49 µM | Potency [12] 10.7 µM | Potency [13] 9.52 µM | Potency [15] 9.52 µM
inactive: Potency [9] | Potency [11] | Potency [14] | Potency [16]

O=S(=O)(O)c1ccc(N=Nc2c(O)ccc3ccccc23)cc1
inactive: Potency [1] | Potency [18] | Potency [3] | Potency [5] | Potency [6] | Potency [8] | Potency [9] | Potency [10] | Potency [11] | Potency [16]

CCCCCCCCCCCC(=O)OCC(C)OC(=O)CCCCC(=O)O (centres undefined)
inactive: Potency [1] | max response [2] 14.1% | Potency [18] | Potency [3] | Potency [5] | Potency [6] | Potency [7] | Potency [8] | Potency [9] | Potency [10] | Potency [11] | Potency [19] | Potency [12] | Potency [13] | Potency [14] | Potency [15] | Potency [16] | Potency [17]

ClCCl
inactive: Potency [1] | max response [2] 10.5% | Potency [18] | Potency [3] | Potency [4] | Potency [5] | Potency [6] | Potency [8] | Potency [9] | Potency [10] | Potency [11] | Potency [19] | Potency [12] | Potency [13] | Potency [14] | Potency [16] | Potency [17]

CCCCCCCC/C=C\CCCCCCCCN
inactive: Potency [9] | Potency [15] | Potency [17]
active: Potency [1] 21.3 µM | Potency [18] 21.3 µM | Potency [11] 23.9 µM | Potency [19] 23.9 µM | Potency [13] 23.9 µM | Potency [14] 23.9 µM

CC(C)(C)CC(C)(C)c1ccc(Nc2ccc(C(C)(C)CC(C)(C)C)cc2)cc1
inactive: activity change, negative = cytotoxicity [1] -0.589% [at 6.97 µM] | activity change [18] 4.29% [at 6.97 µM, stronger effect = higher value] | cytotoxicity increase [3] -0.431% [at 6.97 µM] | activity change, negative = cytotoxic [4] 0.186% [at 6.97 µM] | cytotoxicity [5] 4.45% [at 6.97 µM] | cytotoxicity increase [6] 2.12% [at 6.97 µM] | activity change, negative = cytotoxicity [7] -8.12% [at 6.97 µM] | cytotoxicity increase [8] 0.962% [at 6.97 µM] | cytotoxicity [9] 0.162% [at 6.97 µM] | cytotoxicity increase [10] 0.939% [at 6.97 µM] | cytotoxicity increase [11] 0.178% [at 6.97 µM] | activity change, negative = cytotoxic [19] 0.171% [at 6.97 µM] | activity change, negative = cytotoxicity [12] 3.98% [at 6.97 µM] | activity change, negative = cytotoxicity [13] -20.4% [at 6.97 µM] | activity change [14] 5.08% [at 6.97 µM, stronger effect = higher value] | activity change, negative = cytotoxicity [15] 1.23% [at 6.97 µM] | cytotoxicity increase [16] 1.07% [at 6.97 µM]

CCN1C(=O)c2ccccc2C1Nc1ccc(OCCN2CCCCC2)cc1 (centres undefined)
inactive: Potency [3] | Potency [4] | Potency [5] | Potency [6] | Potency [8] | Potency [9] | Potency [10] | Potency [11] | Potency [19] | Potency [14] | Potency [15] | Potency [16] | Potency [17]
active: Potency [1] 4.77 µM | Potency [12] 4.77 µM | Potency [13] 3.79 µM

CCN(CC)C(=O)c1cc(S(=O)(=O)Cc2ccccc2)c(N2CCC(c3ccccc3)CC2)cc1N(CC)CCN(C)C
active: Potency [1] 15.3 µM | Potency [2] 7.67 µM | Potency [18] 19.3 µM | Potency [3] 17.2 µM | Potency [4] 17.2 µM | Potency [5] 17.2 µM | Potency [6] 13.6 µM | Potency [8] 19.3 µM | Potency [10] 15.3 µM | Potency [19] 19.3 µM | Potency [13] 17.2 µM | Potency [16] 19.3 µM
inactive: Potency [9] | Potency [17]

Nc1ccc(NCCO)c([N+](=O)[O-])c1
inactive: Potency [1] | max response [2] 0.226% | Potency [18] | Potency [3] | Potency [5] | Potency [6] | Potency [7] | Potency [8] | Potency [9] | Potency [10] | Potency [11] | Potency [19] | Potency [12] | Potency [13] | Potency [16]

Source: PubChem BioAssay (Tox21)
